Experiment [1] can be described thus: qHTS assay to identify small molecule agonists of the estrogen receptor alpha (ER-alpha) signaling pathway in the presence of an antagonist - cell viability counter screen (AID 1259386).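 Also: series mostly up to about 92 µM; cells exposed to compounds for 22 h at 37 °C before the viability read; nearly all actives have a fitted effect of over 30% in size.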 Put shortly: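 ICI-182,780 at 10.0nM final accompanies the compound titration (15 concentrations, 22hr, 37C) on VM7Luc4E2 cells. The CellTiter-Fluor fluorescence readout runs in the same wells as the luciferase assay.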

Experiment [2] concerns the target Progesterone receptor (Homo sapiens) (UniProt P06401). Nature of the experiment: qHTS assay to identify small molecule agonists of the progesterone receptor (PR) signaling pathway (AID 1346784; calls by dose curve; also: nearly all actives have a fitted effect of over 30% in size). The method, boiled down: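 Beta-lactamase reporter read-out: after 16 hr compound treatment at 37C and a further 2 hr at room temperature with LiveBLAzer B/G FRET substrate, fluorescence was measured in PR-UAS-bla HEK 293T cells grown in 2% charcoal-stripped serum.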

Experiment [3] in a line: qHTS assay to identify small molecule antagonists of the progesterone receptor (PR) signaling pathway - cell viability counter screen (AID 1346798). Also: nearly all actives have a fitted effect of over 50% in size. Also: potency is read from the fitted curve at half-maximal effect. The method, boiled down: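 HEK293T PR-UAS-bla, 2% charcoal-stripped FBS; 4 hr pre-plate; cpd + R5020, 16 h 37C; LiveBLAzer read first; then CellTiter-Glo 30 min RT, luminescence.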
The nature of experiment [4]: qHTS assay to identify small molecule agonists of the progesterone receptor (PR) signaling pathway - cell viability counter screen (AID 1346799; calls by dose curve; also: nearly all actives have a fitted effect of over 45% in size; also: potency is read from the fitted curve at half-maximal effect). Put shortly: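 Luminescence from CellTiter-Glo, added after the beta-lactamase FRET read in the same wells, gave cytotoxicity in PR-UAS-bla HEK293T cells treated with compounds for 16 hr at 37C.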
Experiment [5] in a line: qHTS assay to identify small molecule antagonists of the TGF-beta/Smad signaling pathway - cell viability counter screen (AID 1346824). Also: nearly all actives have a fitted effect of over 50% in size. Put shortly: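 SBE-bla HEK 293T cells, incubated overnight, then compound plus 0.25 ng/mL TGF-beta1 (stock added) for 5 hr at 37 C. Viability was read in the same wells by CellTiter-Glo luminescence after 30 min at room temperature.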
Experiment [6] in a line: qHTS assay to identify small molecule agonists of the TGF-beta/Smad signaling pathway - cell viability counter screen (AID 1346829). Also: top concentration of the series differs between compounds; nearly all actives have a fitted effect of over 45% in size. Put shortly:
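Here the cytotoxicity of library compounds is measured in SBE-bla HEK 293T cells treated for 5 hr, using CellTiter-Glo added to wells already read for the beta-lactamase reporter.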

Experiment [7] is described as follows: qHTS assay to identify small molecule agonists of the TGF-beta/Smad signaling pathway (AID 1346859; active = well fitted activation curve with a large enough effect in the signal ratio in the repeat runs, not every such curve was filed as active; the % refers to the signal ratio; also: series mostly up to about 77 µM). The method, boiled down: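 SBE-bla HEK 293T, 4,000 cells/well, plated o/n; cpd in DMSO, 5 hr, 37 C/5% CO2; B/G FRET substrate 2 hr RT; ex 405, em 460/530 nm.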
Experiment [8] is described as follows: Human pregnane X receptor (PXR) small molecule agonists, qHTS cell viability counter screen (AID 1346977). Also: nearly all actives have a fitted effect of over 50% in size. Also: potency is read from the fitted curve at half-maximal effect. The method, boiled down:
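PXR-Luc HepG2, 2,000 cells/well, 5% charcoal-stripped FBS; 5hr settle; cpd 24hr, 37C/5% CO2; CellTiter-Fluor at 23hr, read 1hr later (fluorescence).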

Experiment [9] is described as follows: Caspase-3/7 induction in HepG2 cells by small molecules, qHTS assay (AID 1346978). Also: nearly all actives have a fitted effect of over 15% in size. Put shortly:
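Wild-type HepG2 cells, 2,000/well, settled 5 hr at 37 C and 5% CO2, then compound-treated for 17 hr; caspase-3/7 activity read by luminescent Caspase-Glo 3/7 after 30 min at room temperature.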

The nature of experiment [10]: Caspase-3/7 induction in CHO-K1 cells by small molecules, qHTS cell viability counter screen (AID 1346979). Also: nearly all actives have a fitted effect of over 35% in size. Also: potency is read from the fitted curve at half-maximal effect. The method, boiled down: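 Cells (CHO-K1, wild type) are plated at 1,500 per well and incubated 5hr. Test compounds in DMSO are then pinned in, followed by 16hr at 37C and 5% CO2. Viability is read by CellTiter-Fluor fluorescence after 1hr.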
A short description of experiment [11]: Caspase-3/7 induction in CHO-K1 cells by small molecules, qHTS assay (AID 1346980). Also: nearly all actives have a fitted effect of over 15% in size. Put shortly: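 Wild-type CHO-K1 cells exposed to compounds for 17hr at 37 C, 5% CO2. Caspase-3/7 activity then measured by Caspase-Glo 3/7 luminescence after 30min at room temperature.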
Experiment [12] in a line: Caspase-3/7 induction in HepG2 cells by small molecules, qHTS cell viability counter screen (AID 1346981). Also: nearly all actives have a fitted effect of over 30% in size. Also: potency is read from the fitted curve at half-maximal effect. The method, boiled down:
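Multiplexed with the caspase-3/7 assay: HepG2 cells, 16 hr compound treatment, CellTiter-Fluor viability detection by fluorescence.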

The target in experiment [13] is Nuclear receptor subfamily 1 group I member 2 (Homo sapiens) (UniProt O75469). Nature of the experiment: Human pregnane X receptor (PXR) small molecule agonists, qHTS assay (AID 1346982). Also: nearly all actives have a fitted effect of over 35% in size. Also: potency is read from the fitted curve at half-maximal effect. The method, boiled down:
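We seeded PXR-Luc HepG2 cells in assay medium containing 5% charcoal-stripped FBS, added compounds 5 hr later, incubated 24 hr, and read luminescence with ONE-Glo reagent.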

The target of experiment [14] is Acetylcholinesterase (Homo sapiens) (UniProt P22303). Nature of the experiment: Acetylcholinesterase (AChE) small molecule antagonists: colormetric cell-based qHTS assay (AID 1347395; calls by dose curve; also: nearly all actives have a fitted effect of over 30% in size; also: potency is read from the fitted curve at half-maximal effect). The method, boiled down:
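Colorimetric read-out: DTNB detects thiocholine released when cellular AChE in SH-SY5Y cells hydrolyses acetylthiocholine. Cells attached overnight, received compound for 30 min at 37 C, then substrate mix for 90 min at 37 C.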

Experiment [15] has as its target Thyrotropin-releasing hormone receptor (Homo sapiens) (UniProt P34981). Nature of the experiment: qHTS assay to identify small molecule antagonists of the thyrotropin-releasing hormone receptor (TRHR) signaling pathway (AID 1346877; active = well fitted inhibition curve with a large enough effect in the repeat runs, not every such curve was filed as active; also: series mostly up to about 51 µM). The method, boiled down:
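Screening used HEK293 cells engineered with TRHR, with a brief 5 min room-temperature compound exposure preceding addition of TRH to 1 nM. The read-out was kinetic calcium-dye fluorescence, concentration-response from 15 doses in triplicate.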

For experiment [16] the target is unchanged. As to the kind of experiment: qHTS assay to identify small molecule agonists of the thyrotropin-releasing hormone receptor (TRHR) signaling pathway (AID 1346891; calls by dose curve; also: series mostly up to about 58 µM). Put shortly: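 Intracellular calcium rise, read as fluorescence every second for 3 min, served as the agonist signal in dye-loaded HEK293 cells expressing TRHR; each compound ran at 15 concentrations in triplicate.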

The target of experiment [17] is Progesterone receptor (Homo sapiens) (UniProt P06401). Nature of the experiment: qHTS assay to identify small molecule antagonists of the progesterone receptor (PR) signaling pathway (AID 1346795; active = well fitted inhibition curve with a large enough effect in the signal ratio in the repeat runs, not every such curve was filed as active; the % refers to the signal ratio). Put shortly:
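Read-out is fluorescence from the LiveBLAzer B/G FRET substrate, cleaved by a UAS-controlled beta-lactamase in PR-UAS-bla HEK293T cells after 16 hr exposure to compound plus 1 nM promegestone (final), followed by 2 hr at room temperature.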

Data on eight molecules can be found in PubChem BioAssay (Tox21).

“And” between values parts separate entries of the source, which are not always exact repeats. Equal values may be shown once. Results filed as inconclusive are left out. Where a structure was tested more than once in an assay, its records may differ in their call. The source made the active and inactive calls. Unless noted, calls follow the shape of the dose curve; as a rule, active = well fitted curve in the direction sought with a large enough effect in the repeat runs; inconclusive = weak or mixed curves; inactive = no such curve, though single readings can be large; an effect the other way counts as inactive or inconclusive.

Chain of Thyrotropin-releasing hormone receptor (Homo sapiens) (P34981 whole entry, looked up): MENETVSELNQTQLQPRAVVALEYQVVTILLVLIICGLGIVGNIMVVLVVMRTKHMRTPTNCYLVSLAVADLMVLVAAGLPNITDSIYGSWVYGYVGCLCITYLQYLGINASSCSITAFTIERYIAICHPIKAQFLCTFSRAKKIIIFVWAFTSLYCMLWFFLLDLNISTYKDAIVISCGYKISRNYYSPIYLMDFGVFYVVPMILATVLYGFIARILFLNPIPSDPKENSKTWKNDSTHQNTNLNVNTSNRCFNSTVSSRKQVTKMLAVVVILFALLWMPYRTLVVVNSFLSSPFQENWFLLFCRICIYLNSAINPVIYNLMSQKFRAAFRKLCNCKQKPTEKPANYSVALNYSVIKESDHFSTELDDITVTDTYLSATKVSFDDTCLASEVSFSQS
Chain of Nuclear receptor subfamily 1 group I member 2 (Homo sapiens) (O75469 whole entry, looked up): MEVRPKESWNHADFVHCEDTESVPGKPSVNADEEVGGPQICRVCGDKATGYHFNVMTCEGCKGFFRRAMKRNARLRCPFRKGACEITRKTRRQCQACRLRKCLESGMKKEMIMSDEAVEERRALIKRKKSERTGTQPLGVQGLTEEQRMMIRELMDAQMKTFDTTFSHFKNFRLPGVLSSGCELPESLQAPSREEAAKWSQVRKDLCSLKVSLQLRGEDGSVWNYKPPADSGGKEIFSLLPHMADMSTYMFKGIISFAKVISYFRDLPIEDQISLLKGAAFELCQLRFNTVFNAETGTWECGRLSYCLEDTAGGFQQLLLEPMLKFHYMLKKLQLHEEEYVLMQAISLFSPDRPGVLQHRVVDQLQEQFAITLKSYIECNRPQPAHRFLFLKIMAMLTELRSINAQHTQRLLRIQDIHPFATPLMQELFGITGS
Chain of Progesterone receptor (Homo sapiens) (P06401 whole entry, looked up): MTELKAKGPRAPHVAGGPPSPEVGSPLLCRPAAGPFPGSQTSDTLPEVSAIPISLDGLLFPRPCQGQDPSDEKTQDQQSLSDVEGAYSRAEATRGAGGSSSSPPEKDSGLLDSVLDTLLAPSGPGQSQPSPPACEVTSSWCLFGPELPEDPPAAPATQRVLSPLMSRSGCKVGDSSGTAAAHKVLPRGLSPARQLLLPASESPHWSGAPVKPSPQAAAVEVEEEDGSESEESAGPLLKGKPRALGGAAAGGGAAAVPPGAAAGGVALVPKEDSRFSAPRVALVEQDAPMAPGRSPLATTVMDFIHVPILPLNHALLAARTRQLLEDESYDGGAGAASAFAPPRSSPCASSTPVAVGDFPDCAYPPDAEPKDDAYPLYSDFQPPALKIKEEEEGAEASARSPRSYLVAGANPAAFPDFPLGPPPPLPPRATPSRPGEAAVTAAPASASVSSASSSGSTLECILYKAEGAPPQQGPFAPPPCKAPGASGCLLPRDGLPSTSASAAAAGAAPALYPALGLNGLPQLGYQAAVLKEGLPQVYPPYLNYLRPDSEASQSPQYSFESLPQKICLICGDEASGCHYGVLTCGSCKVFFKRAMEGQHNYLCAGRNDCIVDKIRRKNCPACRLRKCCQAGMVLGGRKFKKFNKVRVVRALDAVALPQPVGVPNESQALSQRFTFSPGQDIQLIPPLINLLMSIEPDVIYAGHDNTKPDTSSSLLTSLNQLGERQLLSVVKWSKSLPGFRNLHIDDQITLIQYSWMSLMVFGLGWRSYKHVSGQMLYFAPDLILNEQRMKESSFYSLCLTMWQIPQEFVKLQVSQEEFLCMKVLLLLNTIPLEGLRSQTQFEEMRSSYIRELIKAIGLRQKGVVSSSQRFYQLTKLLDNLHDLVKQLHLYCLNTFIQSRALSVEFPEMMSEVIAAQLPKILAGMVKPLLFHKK
Chain of Acetylcholinesterase (Homo sapiens) (P22303 whole entry, looked up): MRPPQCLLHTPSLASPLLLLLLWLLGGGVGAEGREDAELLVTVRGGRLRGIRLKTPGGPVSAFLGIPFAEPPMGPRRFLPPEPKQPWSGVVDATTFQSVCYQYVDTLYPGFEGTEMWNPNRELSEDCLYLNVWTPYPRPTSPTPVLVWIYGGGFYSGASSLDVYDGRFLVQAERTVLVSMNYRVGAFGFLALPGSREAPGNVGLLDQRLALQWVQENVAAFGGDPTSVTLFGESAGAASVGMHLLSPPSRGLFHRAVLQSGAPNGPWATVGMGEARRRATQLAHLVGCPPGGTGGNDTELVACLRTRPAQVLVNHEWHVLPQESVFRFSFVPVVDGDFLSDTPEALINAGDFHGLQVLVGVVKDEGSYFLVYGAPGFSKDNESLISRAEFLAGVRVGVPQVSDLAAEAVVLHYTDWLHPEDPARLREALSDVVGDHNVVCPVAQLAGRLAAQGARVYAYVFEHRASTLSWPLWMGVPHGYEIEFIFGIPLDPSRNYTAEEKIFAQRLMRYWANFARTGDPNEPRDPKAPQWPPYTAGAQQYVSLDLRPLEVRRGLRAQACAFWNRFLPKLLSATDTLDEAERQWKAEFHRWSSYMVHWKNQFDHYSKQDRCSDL

`NNCCO`: the Potency entry in experiment [1], in experiment [2], in [3], in experiment [4], in experiment [5] and in [6] was “inactive” each time. Further, the Potency result in experiment [8], in experiment [9], in experiment [10], in experiment [11], in experiment [12] and in experiment [13] was “inactive” each time. Further, in experiment [14], the Potency result is “inactive”. Besides, in [7], the outcome was inactive.

On to `COC1=CC(=O)O[C@@H](/C=C/c2ccc3c(c2)OCO3)C1`, for which the Potency result in experiment [1], in [2], in experiment [3], in [5], in experiment [6] and in [15] was “inactive” each time. In addition, the Potency entry in experiment [8], in [9], in experiment [10], in experiment [11], in experiment [12] and in [13] was “inactive” each time. Moreover, the Potency entry in experiment [14] was “inactive”. For the same molecule, the molecule was called inactive in [7] and in experiment [16].

Consider `C[C@H]1[C@@H]2Cc3ccc(O)cc3[C@@]1(C)CCN2C`, for which the Potency result in experiment [1], in experiment [2], in experiment [17], in [4], in [5] and in experiment [6] was “inactive” each time. Besides, the Potency result in experiment [15], in [9], in experiment [10], in [11], in experiment [12] and in experiment [13] was “inactive” throughout. For the same molecule, the call in experiment [7] and in [16] was inactive. In addition, the Potency in experiment [14] is 15.2 µM (active).

Turning to `CCCN(CCOc1c(Cl)cc(Cl)cc1Cl)C(=O)n1ccnc1`, the Potency result in [1], in experiment [2], in experiment [5], in experiment [6], in experiment [9] and in experiment [11] was “inactive” throughout. In experiment [14], the Potency result was “inactive”. For the same molecule, the Potency in [3] was 78.6 µM (active); in experiment [8], 50.1 µM (active); in experiment [10], 62.4 µM (active); in experiment [12] it was 62.4 µM (active); in [13] it was 7.86 µM (active) and 3.44 µM (active). For the same molecule, the molecule was classed as inactive in experiment [7].

Consider `C=CCOCC1CO1` (centres undefined), for which the Potency result in experiment [1], in [2], in [17], in [4], in experiment [5] and in experiment [6] was “inactive” throughout. Besides, the Potency result in experiment [15], in [8], in experiment [9], in [10], in experiment [11] and in experiment [12] was “inactive” each time. The Potency entry in [13] and in [14] was “inactive” throughout. In addition, the molecule was classed as inactive in experiment [7] and in experiment [16].

Turning to `CCCCCCCCP(=O)(O)O`, the Potency entry in [1], in experiment [2], in experiment [17], in experiment [5], in experiment [6] and in experiment [15] was “inactive” in each case. Further, the Potency entry in experiment [8], in experiment [9], in experiment [10], in experiment [11], in experiment [12] and in experiment [13] was “inactive” in each case. Besides, in experiment [14], the Potency entry was “inactive”. Besides, the Potency in experiment [4] was 27.3 µM (active). Further, the call in experiment [7] and in [16] was inactive.

On to `SCc1ccccc1`, for which the Potency entry in [1], in experiment [2], in [3], in experiment [4], in experiment [5] and in experiment [6] was “inactive” in each case. The Potency entry in experiment [15], in [8], in experiment [9], in experiment [10], in experiment [11] and in experiment [12] was “inactive” each time. Further, the Potency result in experiment [13] and in experiment [14] was “inactive” each time. The molecule was classed as inactive in experiment [16].

As for `CC(C)c1ccc(OP(=O)(Oc2ccc(C(C)C)cc2)Oc2ccc(C(C)C)cc2)cc1`, the Potency result in [1], in experiment [2], in [5], in experiment [6], in experiment [15] and in [8] was “inactive” in each case. Moreover, the Potency entry in experiment [9], in experiment [10], in [11] and in experiment [12] was “inactive” each time. The Potency was 30.6 µM (active) in [3]; “inactive and 30.6 µM (active)” in experiment [4]; 4.36 µM (active) and 5.45 µM (active) and 10.9 µM (active) in experiment [13]; 35.8 µM (active) and 31.7 µM (active) in experiment [14]. The molecule was classed as inactive in [16].
